Measured values as given in ChEMBL document CHEMBL2218924, “A broad activity screen in support of a chemogenomic map for kinase signalling research and drug discovery” (Biochem J, 2013).

How the values were obtained:
[1] = target: T1, Ephrin type-B receptor 1 (Homo sapiens) (UniProt P54762); settings: at 10 µM
T1 sequence (whole entry): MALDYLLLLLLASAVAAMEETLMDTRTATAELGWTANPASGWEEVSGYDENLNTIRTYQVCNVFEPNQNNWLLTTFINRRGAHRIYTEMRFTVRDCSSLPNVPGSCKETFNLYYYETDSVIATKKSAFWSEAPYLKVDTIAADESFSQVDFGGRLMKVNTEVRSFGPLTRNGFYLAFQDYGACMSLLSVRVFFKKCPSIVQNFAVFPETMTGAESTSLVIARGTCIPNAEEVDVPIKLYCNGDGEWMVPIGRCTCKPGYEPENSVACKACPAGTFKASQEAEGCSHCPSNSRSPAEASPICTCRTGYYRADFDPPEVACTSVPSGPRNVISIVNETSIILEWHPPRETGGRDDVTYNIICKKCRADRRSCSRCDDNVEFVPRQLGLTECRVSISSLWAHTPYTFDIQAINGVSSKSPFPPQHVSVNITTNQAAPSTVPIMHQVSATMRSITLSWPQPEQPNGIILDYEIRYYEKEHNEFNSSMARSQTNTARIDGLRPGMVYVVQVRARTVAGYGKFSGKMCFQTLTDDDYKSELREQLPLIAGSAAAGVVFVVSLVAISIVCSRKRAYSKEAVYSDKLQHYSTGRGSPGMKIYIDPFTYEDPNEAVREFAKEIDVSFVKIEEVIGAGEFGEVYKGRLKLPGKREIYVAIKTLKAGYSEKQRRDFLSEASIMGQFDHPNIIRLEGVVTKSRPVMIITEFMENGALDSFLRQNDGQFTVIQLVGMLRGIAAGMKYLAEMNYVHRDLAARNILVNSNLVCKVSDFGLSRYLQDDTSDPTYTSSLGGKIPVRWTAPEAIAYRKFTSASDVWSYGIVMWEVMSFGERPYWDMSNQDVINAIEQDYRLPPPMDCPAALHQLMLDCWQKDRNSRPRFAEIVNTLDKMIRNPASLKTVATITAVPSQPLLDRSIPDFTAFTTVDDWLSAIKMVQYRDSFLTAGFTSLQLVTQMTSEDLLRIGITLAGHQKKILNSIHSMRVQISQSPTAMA

[2] = target: T2, Ephrin type-B receptor 2 (Homo sapiens) (UniProt P29323); settings: at 1 µM
T2 sequence (whole entry): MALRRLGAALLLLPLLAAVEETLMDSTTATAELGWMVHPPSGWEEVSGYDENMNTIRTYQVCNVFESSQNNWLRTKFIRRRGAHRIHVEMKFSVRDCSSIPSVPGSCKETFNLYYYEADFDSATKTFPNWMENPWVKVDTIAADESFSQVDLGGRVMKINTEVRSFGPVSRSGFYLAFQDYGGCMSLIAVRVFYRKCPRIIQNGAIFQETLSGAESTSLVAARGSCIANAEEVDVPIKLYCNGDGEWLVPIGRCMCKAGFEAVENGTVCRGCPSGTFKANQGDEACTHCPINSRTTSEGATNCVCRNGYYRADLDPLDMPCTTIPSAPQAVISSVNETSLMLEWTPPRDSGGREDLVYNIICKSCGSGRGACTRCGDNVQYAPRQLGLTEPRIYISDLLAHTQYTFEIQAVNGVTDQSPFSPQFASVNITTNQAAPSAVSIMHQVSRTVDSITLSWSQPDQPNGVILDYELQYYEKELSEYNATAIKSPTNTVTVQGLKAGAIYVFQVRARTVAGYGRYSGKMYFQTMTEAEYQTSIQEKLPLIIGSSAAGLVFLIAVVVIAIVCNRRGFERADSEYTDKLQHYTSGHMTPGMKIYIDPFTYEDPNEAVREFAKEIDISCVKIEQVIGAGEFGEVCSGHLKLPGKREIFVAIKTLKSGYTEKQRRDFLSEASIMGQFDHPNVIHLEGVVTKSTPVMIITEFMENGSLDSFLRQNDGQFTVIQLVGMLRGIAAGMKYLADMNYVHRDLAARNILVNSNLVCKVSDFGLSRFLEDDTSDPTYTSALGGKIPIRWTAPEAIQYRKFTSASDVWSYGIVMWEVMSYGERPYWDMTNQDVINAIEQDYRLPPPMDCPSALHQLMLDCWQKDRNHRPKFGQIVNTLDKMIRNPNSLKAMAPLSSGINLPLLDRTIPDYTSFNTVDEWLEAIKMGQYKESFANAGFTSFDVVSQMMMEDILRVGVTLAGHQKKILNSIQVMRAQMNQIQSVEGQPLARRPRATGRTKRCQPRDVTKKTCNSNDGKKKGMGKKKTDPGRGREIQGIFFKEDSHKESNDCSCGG

[3] = target: T2, Ephrin type-B receptor 2 (Homo sapiens); settings: at 10 µM
[4] = target: T3, Ephrin type-B receptor 3 (Homo sapiens) (UniProt P54753); settings: at 1 µM
T3 sequence (whole entry): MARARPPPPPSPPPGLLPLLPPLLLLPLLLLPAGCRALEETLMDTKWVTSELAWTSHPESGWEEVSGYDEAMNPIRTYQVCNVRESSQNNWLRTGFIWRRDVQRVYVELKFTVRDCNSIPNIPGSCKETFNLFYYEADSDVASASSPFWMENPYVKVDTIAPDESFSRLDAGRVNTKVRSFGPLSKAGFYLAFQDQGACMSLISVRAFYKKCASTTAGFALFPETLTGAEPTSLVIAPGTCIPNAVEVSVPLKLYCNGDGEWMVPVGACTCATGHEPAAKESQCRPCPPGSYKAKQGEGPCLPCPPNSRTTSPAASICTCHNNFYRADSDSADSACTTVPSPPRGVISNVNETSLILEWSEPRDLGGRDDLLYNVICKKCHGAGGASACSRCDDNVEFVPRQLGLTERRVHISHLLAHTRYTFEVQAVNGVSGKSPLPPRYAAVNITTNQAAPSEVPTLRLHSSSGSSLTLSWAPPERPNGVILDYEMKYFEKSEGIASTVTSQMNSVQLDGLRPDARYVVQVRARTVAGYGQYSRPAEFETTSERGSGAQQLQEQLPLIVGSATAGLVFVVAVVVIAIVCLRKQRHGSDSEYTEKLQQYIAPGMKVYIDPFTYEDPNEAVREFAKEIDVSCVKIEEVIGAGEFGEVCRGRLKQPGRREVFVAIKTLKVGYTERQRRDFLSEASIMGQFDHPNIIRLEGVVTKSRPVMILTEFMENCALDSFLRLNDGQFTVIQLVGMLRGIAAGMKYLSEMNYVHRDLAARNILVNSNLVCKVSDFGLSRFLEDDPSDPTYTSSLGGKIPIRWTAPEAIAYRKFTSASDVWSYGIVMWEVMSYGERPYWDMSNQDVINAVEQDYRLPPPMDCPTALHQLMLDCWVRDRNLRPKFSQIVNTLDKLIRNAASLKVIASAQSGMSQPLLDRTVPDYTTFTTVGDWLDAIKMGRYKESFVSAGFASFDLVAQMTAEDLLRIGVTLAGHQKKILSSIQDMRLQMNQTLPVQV

[5] = target: T3, Ephrin type-B receptor 3 (Homo sapiens); settings: at 10 µM
[6] = target: T4, Ephrin type-B receptor 4 (Homo sapiens) (UniProt P54760); settings: at 1 µM
T4 sequence (whole entry): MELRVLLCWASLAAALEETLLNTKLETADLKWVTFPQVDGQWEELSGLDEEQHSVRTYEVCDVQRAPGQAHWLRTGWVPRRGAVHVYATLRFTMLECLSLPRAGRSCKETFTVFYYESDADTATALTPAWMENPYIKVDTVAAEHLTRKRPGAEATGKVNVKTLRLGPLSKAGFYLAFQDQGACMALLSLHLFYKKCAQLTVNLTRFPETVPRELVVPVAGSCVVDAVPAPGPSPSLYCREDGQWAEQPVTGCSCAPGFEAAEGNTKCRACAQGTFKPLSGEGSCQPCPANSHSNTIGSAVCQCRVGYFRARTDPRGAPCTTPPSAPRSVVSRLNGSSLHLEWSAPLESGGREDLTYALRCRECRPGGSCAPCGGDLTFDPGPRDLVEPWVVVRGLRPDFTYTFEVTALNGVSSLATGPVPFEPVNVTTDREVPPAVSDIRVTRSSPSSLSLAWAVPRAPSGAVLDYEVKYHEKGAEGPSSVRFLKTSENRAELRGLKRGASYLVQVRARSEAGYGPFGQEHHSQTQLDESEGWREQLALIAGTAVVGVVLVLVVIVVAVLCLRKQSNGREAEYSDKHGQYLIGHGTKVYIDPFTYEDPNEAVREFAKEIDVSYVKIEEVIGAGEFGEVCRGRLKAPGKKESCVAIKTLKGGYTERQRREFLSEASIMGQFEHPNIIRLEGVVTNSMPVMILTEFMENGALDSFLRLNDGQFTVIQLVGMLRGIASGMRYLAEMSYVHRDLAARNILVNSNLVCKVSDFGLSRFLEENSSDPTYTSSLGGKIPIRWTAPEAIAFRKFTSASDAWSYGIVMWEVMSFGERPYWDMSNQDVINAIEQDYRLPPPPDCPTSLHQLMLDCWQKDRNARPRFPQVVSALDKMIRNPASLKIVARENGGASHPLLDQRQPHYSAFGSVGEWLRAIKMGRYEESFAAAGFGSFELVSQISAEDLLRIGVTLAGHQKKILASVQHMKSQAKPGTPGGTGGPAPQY

[7] = target: T4, Ephrin type-B receptor 4 (Homo sapiens); settings: at 10 µM
[8] = target: Receptor tyrosine-protein kinase erbB-4 (Homo sapiens) (UniProt Q15303); settings: at 1 µM
[9] = target: Receptor tyrosine-protein kinase erbB-4 (Homo sapiens) (UniProt Q15303); settings: at 10 µM
[10] = target: Focal adhesion kinase 1 (Homo sapiens) (UniProt Q05397); settings: at 1 µM
Sequence of Focal adhesion kinase 1 (Homo sapiens) (Q05397 2-1052 limits assumed): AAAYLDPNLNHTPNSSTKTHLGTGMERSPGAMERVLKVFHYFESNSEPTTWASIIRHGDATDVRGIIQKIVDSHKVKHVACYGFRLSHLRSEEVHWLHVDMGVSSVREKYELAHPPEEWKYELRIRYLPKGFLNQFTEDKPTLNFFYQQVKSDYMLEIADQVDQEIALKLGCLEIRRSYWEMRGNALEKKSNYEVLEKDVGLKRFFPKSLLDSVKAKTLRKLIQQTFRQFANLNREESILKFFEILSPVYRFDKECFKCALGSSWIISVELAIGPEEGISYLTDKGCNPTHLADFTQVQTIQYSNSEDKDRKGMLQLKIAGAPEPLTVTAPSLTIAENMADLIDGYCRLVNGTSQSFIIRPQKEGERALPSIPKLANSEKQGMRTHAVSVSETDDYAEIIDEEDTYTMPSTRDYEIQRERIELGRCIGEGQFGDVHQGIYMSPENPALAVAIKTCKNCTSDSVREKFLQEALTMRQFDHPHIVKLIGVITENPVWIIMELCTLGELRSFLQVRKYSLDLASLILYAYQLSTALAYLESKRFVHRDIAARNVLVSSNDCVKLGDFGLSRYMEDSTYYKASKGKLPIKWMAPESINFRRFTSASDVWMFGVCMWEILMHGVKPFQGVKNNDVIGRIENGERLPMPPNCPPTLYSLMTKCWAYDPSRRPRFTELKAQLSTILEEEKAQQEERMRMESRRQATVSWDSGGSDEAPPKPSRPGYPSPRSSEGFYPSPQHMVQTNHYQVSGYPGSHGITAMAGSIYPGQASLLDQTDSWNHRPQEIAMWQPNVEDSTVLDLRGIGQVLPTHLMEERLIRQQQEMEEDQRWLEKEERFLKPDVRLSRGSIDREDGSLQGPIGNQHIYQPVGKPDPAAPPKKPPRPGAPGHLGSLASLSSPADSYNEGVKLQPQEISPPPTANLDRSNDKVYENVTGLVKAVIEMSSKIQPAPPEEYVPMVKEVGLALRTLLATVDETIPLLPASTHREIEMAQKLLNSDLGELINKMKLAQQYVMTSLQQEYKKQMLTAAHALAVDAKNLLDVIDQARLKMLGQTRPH

[11] = target: Focal adhesion kinase 1 (Homo sapiens) (UniProt Q05397); settings: at 10 µM
[12] = target: Fibroblast growth factor receptor 1 (Homo sapiens) (UniProt P11362); settings: at 1 µM
Sequence of Fibroblast growth factor receptor 1 (Homo sapiens) (P11362 22-822 limits assumed): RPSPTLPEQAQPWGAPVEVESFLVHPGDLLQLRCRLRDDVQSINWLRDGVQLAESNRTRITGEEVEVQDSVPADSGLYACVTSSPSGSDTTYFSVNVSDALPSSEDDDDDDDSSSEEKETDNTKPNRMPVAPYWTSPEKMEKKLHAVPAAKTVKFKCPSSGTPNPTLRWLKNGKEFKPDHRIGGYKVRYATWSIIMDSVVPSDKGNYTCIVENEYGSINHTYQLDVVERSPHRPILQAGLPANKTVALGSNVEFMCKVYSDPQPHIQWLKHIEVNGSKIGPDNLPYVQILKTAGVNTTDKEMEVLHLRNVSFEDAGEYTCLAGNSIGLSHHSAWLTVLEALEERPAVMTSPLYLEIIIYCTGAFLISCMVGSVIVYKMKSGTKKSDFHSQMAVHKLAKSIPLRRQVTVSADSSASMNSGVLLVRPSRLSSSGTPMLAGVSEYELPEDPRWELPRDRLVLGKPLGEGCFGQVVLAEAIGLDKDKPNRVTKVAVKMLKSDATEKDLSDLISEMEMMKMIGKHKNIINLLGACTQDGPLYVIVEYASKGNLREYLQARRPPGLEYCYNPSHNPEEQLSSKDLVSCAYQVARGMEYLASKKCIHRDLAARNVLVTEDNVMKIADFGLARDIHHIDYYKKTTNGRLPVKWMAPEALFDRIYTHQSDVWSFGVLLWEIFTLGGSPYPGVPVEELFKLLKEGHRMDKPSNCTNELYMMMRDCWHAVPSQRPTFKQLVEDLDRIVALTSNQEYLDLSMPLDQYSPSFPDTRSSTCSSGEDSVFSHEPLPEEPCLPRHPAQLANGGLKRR

[13] = target: Fibroblast growth factor receptor 1 (Homo sapiens) (UniProt P11362); settings: at 10 µM
[14] = target: Fibroblast growth factor receptor 2 (Homo sapiens) (UniProt P21802); settings: at 1 µM
Sequence of Fibroblast growth factor receptor 2 (Homo sapiens) (P21802 22-821 limits assumed): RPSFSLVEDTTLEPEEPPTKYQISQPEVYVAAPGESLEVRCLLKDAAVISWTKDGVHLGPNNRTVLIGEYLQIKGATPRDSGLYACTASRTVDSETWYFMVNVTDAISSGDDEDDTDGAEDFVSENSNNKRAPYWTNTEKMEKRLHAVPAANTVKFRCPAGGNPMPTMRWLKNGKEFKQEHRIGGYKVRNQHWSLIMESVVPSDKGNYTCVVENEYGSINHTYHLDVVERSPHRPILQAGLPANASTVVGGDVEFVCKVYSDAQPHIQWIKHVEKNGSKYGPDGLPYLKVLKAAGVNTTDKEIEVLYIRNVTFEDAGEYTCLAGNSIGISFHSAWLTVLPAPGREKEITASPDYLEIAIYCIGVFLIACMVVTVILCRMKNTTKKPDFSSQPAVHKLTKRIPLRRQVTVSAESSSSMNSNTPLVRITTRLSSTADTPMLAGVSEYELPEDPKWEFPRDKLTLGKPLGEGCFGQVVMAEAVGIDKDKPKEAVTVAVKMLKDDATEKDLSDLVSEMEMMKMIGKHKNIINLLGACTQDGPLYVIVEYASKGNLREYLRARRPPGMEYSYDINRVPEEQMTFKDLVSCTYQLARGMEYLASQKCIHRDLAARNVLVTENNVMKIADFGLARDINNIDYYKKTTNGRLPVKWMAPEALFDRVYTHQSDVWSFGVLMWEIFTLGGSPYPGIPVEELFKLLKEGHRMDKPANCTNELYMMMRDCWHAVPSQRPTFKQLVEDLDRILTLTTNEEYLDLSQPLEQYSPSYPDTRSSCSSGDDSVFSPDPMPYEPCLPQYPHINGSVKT

[15] = target: Fibroblast growth factor receptor 2 (Homo sapiens) (UniProt P21802); settings: at 10 µM
[16] = target: Fibroblast growth factor receptor 3 (Homo sapiens) (UniProt P22607); settings: at 1 µM
Sequence of Fibroblast growth factor receptor 3 (Homo sapiens) (P22607 23-806 limits assumed): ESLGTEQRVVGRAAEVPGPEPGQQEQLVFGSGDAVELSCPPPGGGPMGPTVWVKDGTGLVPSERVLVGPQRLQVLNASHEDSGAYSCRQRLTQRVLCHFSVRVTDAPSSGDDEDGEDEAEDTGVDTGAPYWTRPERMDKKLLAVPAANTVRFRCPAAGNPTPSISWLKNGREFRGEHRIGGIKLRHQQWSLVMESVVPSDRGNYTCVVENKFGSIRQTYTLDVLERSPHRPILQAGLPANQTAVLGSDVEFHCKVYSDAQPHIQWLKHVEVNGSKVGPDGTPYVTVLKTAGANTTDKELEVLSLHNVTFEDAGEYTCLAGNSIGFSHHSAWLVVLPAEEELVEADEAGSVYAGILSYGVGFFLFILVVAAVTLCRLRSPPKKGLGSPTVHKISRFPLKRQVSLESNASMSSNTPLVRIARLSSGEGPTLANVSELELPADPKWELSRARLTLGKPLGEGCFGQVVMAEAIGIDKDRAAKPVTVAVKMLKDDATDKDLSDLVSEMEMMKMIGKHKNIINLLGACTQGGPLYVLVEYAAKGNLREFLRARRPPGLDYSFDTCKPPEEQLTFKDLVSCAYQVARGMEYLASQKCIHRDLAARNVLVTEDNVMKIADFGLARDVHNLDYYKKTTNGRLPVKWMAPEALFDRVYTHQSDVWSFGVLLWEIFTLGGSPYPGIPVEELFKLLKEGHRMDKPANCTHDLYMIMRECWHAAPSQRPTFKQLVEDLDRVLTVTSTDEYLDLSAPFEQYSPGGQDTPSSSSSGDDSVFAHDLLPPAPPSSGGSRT

[17] = target: Fibroblast growth factor receptor 3 (Homo sapiens) (UniProt P22607); settings: at 10 µM
[18] = target: Fibroblast growth factor receptor 4 (Homo sapiens) (UniProt P22455); settings: at 1 µM
Sequence of Fibroblast growth factor receptor 4 (Homo sapiens) (P22455 22-802 limits assumed): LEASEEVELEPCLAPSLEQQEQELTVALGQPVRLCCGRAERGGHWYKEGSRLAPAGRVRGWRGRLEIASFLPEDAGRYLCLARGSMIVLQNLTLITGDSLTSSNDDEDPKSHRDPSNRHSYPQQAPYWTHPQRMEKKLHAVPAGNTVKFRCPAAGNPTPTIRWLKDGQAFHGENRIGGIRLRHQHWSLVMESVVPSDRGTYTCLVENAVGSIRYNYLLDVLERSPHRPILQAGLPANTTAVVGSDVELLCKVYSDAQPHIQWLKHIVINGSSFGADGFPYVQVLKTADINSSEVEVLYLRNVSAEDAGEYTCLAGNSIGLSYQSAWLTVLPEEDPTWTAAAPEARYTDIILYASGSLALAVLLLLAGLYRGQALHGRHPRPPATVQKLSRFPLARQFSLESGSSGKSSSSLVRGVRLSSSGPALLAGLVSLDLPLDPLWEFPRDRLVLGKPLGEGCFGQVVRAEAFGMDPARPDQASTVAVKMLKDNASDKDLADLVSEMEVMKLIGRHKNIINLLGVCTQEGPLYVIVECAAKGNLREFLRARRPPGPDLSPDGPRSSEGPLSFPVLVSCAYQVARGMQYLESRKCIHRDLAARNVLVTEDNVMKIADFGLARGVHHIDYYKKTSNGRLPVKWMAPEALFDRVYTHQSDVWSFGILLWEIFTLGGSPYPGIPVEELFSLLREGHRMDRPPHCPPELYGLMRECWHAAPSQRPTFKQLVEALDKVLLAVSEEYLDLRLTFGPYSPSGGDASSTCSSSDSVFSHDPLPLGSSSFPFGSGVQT

[19] = target: Fibroblast growth factor receptor 4 (Homo sapiens) (UniProt P22455); settings: at 10 µM
[20] = target: Tyrosine-protein kinase Fer (Homo sapiens) (UniProt P16591); settings: at 1 µM
Sequence of Tyrosine-protein kinase Fer (Homo sapiens) (P16591 whole entry, looked up): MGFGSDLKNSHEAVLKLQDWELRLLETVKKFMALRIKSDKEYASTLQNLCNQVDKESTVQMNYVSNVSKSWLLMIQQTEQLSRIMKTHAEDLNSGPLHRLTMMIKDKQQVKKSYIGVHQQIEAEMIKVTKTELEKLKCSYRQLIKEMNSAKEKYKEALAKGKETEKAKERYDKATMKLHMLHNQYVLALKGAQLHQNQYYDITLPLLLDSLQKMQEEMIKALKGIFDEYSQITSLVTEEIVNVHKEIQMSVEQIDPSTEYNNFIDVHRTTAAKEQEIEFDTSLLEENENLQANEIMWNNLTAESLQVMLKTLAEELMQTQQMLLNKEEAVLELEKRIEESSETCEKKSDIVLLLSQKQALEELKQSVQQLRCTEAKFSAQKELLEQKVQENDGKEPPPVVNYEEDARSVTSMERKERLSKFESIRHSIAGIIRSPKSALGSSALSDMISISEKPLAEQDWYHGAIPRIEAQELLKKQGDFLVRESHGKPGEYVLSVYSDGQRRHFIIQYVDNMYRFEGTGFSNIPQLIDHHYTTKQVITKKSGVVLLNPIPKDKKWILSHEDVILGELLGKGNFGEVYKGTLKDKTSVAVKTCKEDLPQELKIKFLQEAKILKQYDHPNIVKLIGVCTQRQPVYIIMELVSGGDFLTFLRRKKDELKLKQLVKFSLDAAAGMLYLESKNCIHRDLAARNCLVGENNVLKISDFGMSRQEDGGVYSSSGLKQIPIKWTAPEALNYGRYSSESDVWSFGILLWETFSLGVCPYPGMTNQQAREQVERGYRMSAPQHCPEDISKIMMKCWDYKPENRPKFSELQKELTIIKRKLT

Row | Compound | residual activity [1] | residual activity [2] | residual activity [3] | residual activity [4] | residual activity [5] | residual activity [6] | residual activity [7] | residual activity [8] | residual activity [9] | residual activity [10] | residual activity [11] | residual activity [12] | residual activity [13] | residual activity [14] | residual activity [15] | residual activity [16] | residual activity [17] | residual activity [18] | residual activity [19] | residual activity [20]
1 | Oc1ccc(-c2nc(-c3ccc(F)cc3)c(-c3ccncc3)[nH]2)cc1 | 53% | 94% | 43% | 95% (inactive) | 117% | 103% | 41% | 114% | 72% | 117% | 113% | 112% | 41% | 115% | 87% | 121% | 88% | 114% | 96% | 102%
2 | Cc1cccc(-c2[nH]c(C(C)(C)C)nc2-c2ccc3c(c2)OCO3)n1 | – | – | – | – | – | – | – | 94% | 86% | – | 95% | – | – | – | 95% | – | 129% | – | – | –
3 | NC(=O)c1ccc2[nH]c(-c3ccc(Oc4ccc(Cl)cc4)cc3)nc2c1 | 94% | 110% | 128% | 102% (inactive) | 94% | 89% | 93% | 106% | 126% | 91% | 65% | 118% | 101% | 108% | 103% | 129% | 132% | 123% | 126% | 95%
4 | Oc1c2ccccc2c2c3c(cccc13)N=N2 | 29% | 101% | 95% | – | 81% | 89% | 55% | 104% | 97% | 52% | 9% | 39% | 4% | 52% | 12% | 72% | 40% | 110% | 89% | 75%
5 | Cc1cc(Nc2nc(-c3ccccc3)nc3ccccc23)n[nH]1 | 17% | 100% | 48% | 111% (inactive) | – | 75% | 20% | 106% | 45% | 36% | 7% | 4% | 2% | 24% | 2% | 34% | 4% | 106% | 72% | 43%
6 | O=C1NC(=O)c2c1c1c3ccccc3[nH]c1c1[nH]c3cc(Br)ccc3c21 | 98% | 106% | 101% | 107% (inactive) | 83% | 102% | 93% | 95% | 83% | 98% | 95% | 90% | 57% | 99% | 82% | 104% | 88% | 94% | 90% | 103%
7 | Nc1nc(Nc2ccc(S(N)(=O)=O)cc2)nn1C(=S)Nc1c(F)cccc1F | -1% | – | – | – | – | 30% | 4% | 105% | 96% | 20% | -1% | 1% | -1% | 1% | -1% | 3% | 0% | 71% | 23% | 23%
8 | COc1cc2ncnc(Nc3ccc(Oc4ccccc4)cc3)c2cc1OC | 107% | 115% | 109% | 120% (inactive) | 93% | 106% | 138% | -3% | -5% | 72% | 71% | – | 48% | 65% | 33% | 78% | 54% | 121% | 109% | 110%
